# Measured values as given in PubChem BioAssay AID488841 (Sanford-Burnham Center for Chemical Genomics, 2010).
# The whole screen tested about 1,400 compounds, of which about 380 (27%) were called active. The list shows a part of the results. Values without a mark were called inactive.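 How the source made its calls: active means mean inhibition above 50% across duplicate retests at 10 µM; inactive means the rest.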
# Test: yeast NALP1 reporter signal suppression – S. cerevisiae, luminescence, single concentration, NALP1 inhibitor project, confirmation (AID 488841);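 further: plate controls were DMSO in galactose medium for no effect and cells in plain SD medium for full effect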
# Conditions: S. cerevisiae NALP1/ASC/Caspase-1 reporter, beta-gal luminescence; at 10 µM; stronger effect = higher value
row,Compound,inhibition
1,O=C(Nc1nc2ccccc2s1)C1c2ccccc2Oc2ccccc21,45.9%
2,Cc1sc(N)nc1-c1ccc(Oc2ccccc2)cc1,61.1% (active)
3,COc1cc(/C=C(\NC(C)=O)C(=O)Nc2cccc(O)c2)ccc1OC(C)=O,28.1%
4,Cc1ccc(-n2nnnc2C(Cl)c2nnnn2-c2ccc(C)cc2)cc1,71.5% (active)
5,Cc1ccc(C(=O)CCC(=O)O)cc1,37%
6,CCOC(=O)Nc1cccc(Nc2ccccc2)c1,52.2% (active)
7,COc1cccc(CNC(=O)CSc2ccc(-c3ccncc3)nn2)c1,34.1%
8,COc1cc(CNC2CCCCCCC2)cc(Br)c1OCC#N,38.8%
9,Nc1ccc(Oc2cccc(Oc3ccc(N)cc3)c2)cc1,50.5% (active)
10,O=C(CSCc1cccc(Cl)c1)Nc1ccccc1-c1ccccc1,35%
11,C=C(C)C(=O)Nc1cccc(C(C)=O)c1,10.3%
12,CCCCN(C)CCC(=O)Nc1ccc(Cl)cc1,28.4%
13,Clc1ccc(Cn2c(/C=C/c3ccco3)nc3ccccc32)cc1,29.2%
14,N/C(Cc1cccs1)=N\OC(=O)COc1ccccc1Cl,45.7%
15,O=C(CCN1CCc2ccccc2C(c2ccccc2)C1)c1ccc2c(c1)OCCO2 (stereo unspecified),30%
16,C=CCOc1ccc2ccccc2c1/C=N/O,52.7% (active)
17,CC(C)(C)c1cc2cccnc2n1Cc1cccc(Cl)c1,35.9%
18,COc1ccc2c(c1)CC/C(=C/c1ccco1)C2=O,71.4% (active)
19,O=C(N1CCN(c2ccccn2)CC1)C(Cl)(Cl)Cl,60.1% (active)
20,CC(OC(=O)CC(NC(=O)c1ccccc1Cl)c1ccccc1)C(=O)Nc1cccc(Cl)c1Cl (stereo unspecified),29.8%
21,CC1CCN(CCOc2ccc(OCc3ccccc3)cc2)CC1,48.1%
22,CCCCCCCCCCCCCCCCn1cc[n+](C)c1,84.8% (active)
23,CNC(=O)C(NC(=O)c1ccccc1)=C(C)C,30.4%
24,Cn1c(=O)n(CCCOc2ccc(Cl)cc2)c2ccccc21,45.5%
25,CCOc1nc(N2CCOCC2)nc(N2CCOCC2)n1,29.6%
26,C=CCn1c(CNC(=O)c2cccs2)nnc1SCC(=O)Nc1ccc(C(=O)O)cc1,24.2%

row,Compound,inhibition
1,CC1CCCCN1C(=S)Nc1ccc2nc3n(c(=O)c2c1)CCCCC3 (stereo unspecified),35%
2,CC(C)NC(=O)CSc1nc(-c2ccccc2)cs1,56.1% (active)
3,O=C(/C=C/c1ccccc1)N1CCC(c2ccccc2)C1 (stereo unspecified),54% (active)
4,O=C(N/N=C\c1cccc([N+](=O)[O-])c1O)C1COc2ccccc2O1 (stereo unspecified),56.7% (active)
5,COc1cccc(/C=N/NC(=O)CCc2c(C)n[nH]c2C)c1,25.8%
6,Cc1cccc(/C(N)=N/OC(=O)c2ccc(Cl)cc2Cl)c1,21.6%
7,O=C1c2cccc(O)c2C(=O)c2c(O)cccc21,62.8% (active)
8,COc1ccc(CNc2cccc(F)c2)cc1Br,62% (active)
9,O=C(Oc1cccc2cccnc12)c1ccc(N2C(=O)C3C4CCC(C4)C3C2=O)cc1 (stereo unspecified),31%
10,Cc1ccc(Cn2nnnc2CN2CCC(c3nc4ccc(Cl)cc4[nH]3)CC2)cc1,34.2%
11,CCOC(=O)c1cccnc1SCC(=O)NCc1ccccc1,41.5%
12,Cc1ccc(Nc2cc(C)nc(NCc3ccccc3)n2)cc1,58.3% (active)
13,CC(=O)Nc1ccc(C(=O)CSc2nnc(Cc3ccccc3)o2)cc1,11.8%
14,Cc1ccccc1Cn1c(=N)n(CC(=O)c2ccc([N+](=O)[O-])cc2)c2ccccc21,49.5%
15,C/C(=N\NC(=O)c1c[nH]c2ccccc12)c1ccco1,26.3%
16,CCCSc1nnc(C(C)C)n1N,21.8%
17,COc1ccccc1NC(=O)CCN1CCN(Cc2ccccc2)CC1,44.5%
18,COC(=O)c1ccccc1NC(=O)C1CCCN(S(=O)(=O)c2ccc(OC)cc2)C1 (stereo unspecified),66.3% (active)
19,Cc1ccccc1Nc1cc(C)c2c(O)cccc2n1,65.8% (active)
20,CNC(CC(=O)c1ccc([N+](=O)[O-])cc1)C(Cl)(Cl)Cl (stereo unspecified),47.5%
21,CC(C)Oc1ccc(Cc2cnc(N)nc2N)cc1,9.95%
22,O=C(COC(=O)CCC1CCCCC1)Nc1ccc(OC(F)F)cc1,19.5%
23,S=C(NCCc1ccccc1)Nc1ccc(Br)cc1,70.2% (active)
24,Cc1occc1C(=O)Nc1c(F)c(F)c(F)c(F)c1F,25.9%
25,CN1CCN(S(=O)(=O)c2ccc(Br)c3nsnc23)CC1,19.9%
26,COc1cc(Cc2cnc(N)nc2N)cc(OC)c1OC,24.9%

row,Compound,inhibition
1,CSc1ccc(S(=O)(=O)NCc2ccc(C)cc2)cc1,38.7%
2,COc1ccc(Nc2ccnc(Nc3ccc(OC)cc3)n2)cc1,55% (active)
3,COc1cc(NC(C)CCCN)c2ncccc2c1Oc1ccccc1 (stereo unspecified),25.8%
4,COC(=O)N/N=C(\C)c1ccc2ccccc2c1OC(F)F,55.9% (active)
5,Cc1ccc(NC(=S)Nc2ccc(Cl)c(Cl)c2)c(OC(F)F)c1,33.8%
6,CC1CCCCN1S(=O)(=O)c1cnc(Cl)c(Br)c1 (stereo unspecified),68.1% (active)
7,O=C(O)C1C2C=CC(C2)C1C(=O)NCc1ccc(Cl)c(Cl)c1 (stereo unspecified),33.5%
8,Cc1cc(C)cc(NS(=O)(=O)c2ccc(NC(=S)Nc3ccccc3)cc2)c1,26.1%
9,Cc1cccc(/C(N)=N/OC(=O)c2ccc3c(c2)OCO3)c1,54.1% (active)
10,CN(C)CCCN(C(=O)c1sc2ccccc2c1Cl)c1nc2ccc(F)cc2s1,45.3%
11,COc1cccc(C2c3c(-c4ccccc4O)n[nH]c3C(=O)N2Cc2ccco2)c1 (stereo unspecified),29.4%
12,NCCS,55.1% (active)
13,CCOC(=O)/C(=C/c1ccc(OC(=O)c2ccccc2)cc1)C(C)=O,55.4% (active)
14,CC(NC(=O)c1ccc(F)cc1)C(=O)NC1=NCCS1 (stereo unspecified),22.1%
15,O=C(Cc1cccs1)Nc1nc(-c2ccc(F)cc2F)cs1,71.6% (active)
16,O=C(NCCCn1ccnc1)c1ccc(Br)o1,22.2%
17,CCC1(CC)Cc2ccccc2C(Nc2c(C)n(C)n(-c3ccccc3)c2=O)=N1,21.4%
18,COc1ccccc1NC(=O)Nc1ccc2c(c1)nnn2C,18.6%
19,COc1ccc(-c2nc(N)n(S(=O)(=O)c3ccc(C)cc3)n2)cc1,44.7%
20,Cc1ccc(C(C[N+](=O)[O-])c2c(C)[nH]n(-c3ccccc3)c2=O)cc1 (stereo unspecified),78.1% (active)
21,Nc1ccccc1-c1nc2ccccc2[nH]1,71.9% (active)
22,CC(=O)c1ccc(NC(=O)/C=C/c2ccc(C)cc2)cc1,48.6%
23,Cc1ccc(C(=O)/C=C\C(=O)c2ccc(C)cc2)cc1,51.1% (active)
24,Cc1ccc(-c2csc(NC(=O)c3ccc(F)cc3)c2C(=O)O)cc1,89.8% (active)
25,O=C1Cc2ccccc2C(=O)N1OCc1ccc(Cl)cc1Cl,26.8%
26,Cc1cccc(Oc2nc(CN3CCOCC3)nc3sc4c(c23)CCCC4)c1,51.5% (active)

row,Compound,inhibition
1,Clc1ccc(OCCN2CCCCC2)cc1Cl,39.4%
2,Cc1c(Cl)c([N+](=O)[O-])nn1Cc1ccc(C(=O)N/N=C\c2ccccn2)o1,28.8%
3,O=C(C(Cc1ccccc1)n1cccc1)N1CCN(c2ccccc2)CC1 (stereo unspecified),46%
4,O=C(/C=C/c1ccccc1)/C=C/c1ccccc1,47.8%
5,Cc1cc(C)cc(C(=O)OCC(=O)NCCNC(=O)COC(=O)c2cc(C)cc(C)c2)c1,31.4%
6,COc1cccc(NC2=C(Cl)C(=O)OC2OC(=O)c2ccco2)c1 (stereo unspecified),29.2%
7,COc1ccc(Cc2nnc(SC)[nH]c2=O)cc1,22.6%
8,Cc1ccc(/C=C/C(=O)NCc2ccc3c(c2)OCO3)o1,36%
9,Cc1ccc(CC(=O)Nc2ccccc2-c2ccccc2)cc1C,35.9%
10,Nc1ccc(C(=O)Nc2nc3ccccc3s2)cc1,69.7% (active)
11,Clc1ccc2c(N/N=C/c3ccc(Br)cc3)ccnc2c1,47.6%
12,Cc1cc(N2C(=O)C=CC2=O)c([N+](=O)[O-])cc1C,41.7%
13,COc1ccc2nc3oc(C(=O)Nc4ccc(OC)c(OC)c4)cc3cc2c1,23.6%
14,CC(OC(=O)Cc1c(F)cccc1Cl)C(=O)NCCC1=CCCCC1 (stereo unspecified),46.2%
15,Cc1ccc(NC(=O)N(C2CCCCC2)C(C)c2cccnc2)cc1C (stereo unspecified),32.9%
16,CC(C)COC(=O)Nc1nnc(SCc2ccccc2F)s1,49.2%
17,O=C(/C=C/c1ccc2c(c1)OCCCO2)c1ccccc1O,61.6% (active)
18,Fc1ccc(N2CCN(Cc3cnc(Oc4ccc(Br)cc4)s3)CC2)cc1,25.8%
19,CCCCNC(=O)C(=O)N/N=C/c1cccc(Br)c1,45.6%
20,N#CC(C#N)=c1ccc2c(c1)N1C3=C(CCCC3)CC3CCCCC31N=2 (stereo unspecified),7.95%
21,O=S(=O)(N1CCCCC1)N1CCN(c2ccc(F)cc2)CC1,29.6%
22,CCOc1ccc(/C=C/C(=O)c2ccccc2)cc1OC,53.2% (active)
23,CCC(=O)Nc1cccc(-c2nc3ccccc3o2)c1,69.3% (active)
